# Test results published in PubChem BioAssay (NCI).
# Compounds without any hit were thinned out: in the full panel of roughly 83,000, 20% have a hit.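 How to read the values: 0–100, growth inhibition (40 = 60% inhibited); 0, no net growth; -100 to 0, cell death (-40 = 40% of starting cells died; -100 = all dead).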 Values without a mark were called inactive. Active and inactive are the calls of the source. Rule for the calls: active = growth percent below 10; inactive = the rest.
# How the values were obtained:
# Assay in all cases: NCI-60 one-dose screen, 48 h (100 = growth as untreated, 0 = no growth, -100 = all killed)
# Conditions in all cases: 10 µM
# HCT-15 colon = system: HCT-15 colon
# HT29 colon = system: HT29 colon
# SNB-75 CNS = system: SNB-75 CNS
# SNB-19 CNS = system: SNB-19 CNS
# U251 CNS = system: U251 CNS
# PC-3 prostate = system: PC-3 prostate
# SK-MEL-5 melanoma = system: SK-MEL-5 melanoma
# UACC-62 melanoma = system: UACC-62 melanoma
# LOX IMVI melanoma = system: LOX IMVI melanoma
# SK-MEL-28 melanoma = system: SK-MEL-28 melanoma
Compound,growth (HCT-15 colon),growth (HT29 colon),growth (SNB-75 CNS),growth (SNB-19 CNS) [%],growth (U251 CNS),growth (PC-3 prostate),growth (SK-MEL-5 melanoma),growth (UACC-62 melanoma),growth (LOX IMVI melanoma),growth (SK-MEL-28 melanoma)
Brc1ccc(-c2cn3ccnc3c(-c3ccc(Br)cc3)n2)cc1,21.6%,9.88% (active),35.6%,75.8,39.2%,66.3%,46.3%,43.6%,43.2%,62.2%
COc1ccc(-c2nc3sc(-c4ccccc4)c(-c4ccccc4)n3c2/C=C/c2ccc(F)cc2)cc1,91.4%,94.7%,72.3%,108,99.3%,61.6%,99.6%,82.8%,87.1%,109%
CCN(CC)c1ccc(/C=C/C2=[N+](C)c3ccccc3C2(C)C)c(C)c1,10.5%,2.67% (active),7.22% (active),20.6,7.12% (active),7.18% (active),-97.5% (active),-21.4% (active),3.02% (active),9.14% (active)
C[N+]1=C(/C=C/c2ccc(I)cc2)C(C)(C)c2ccccc21,86.6%,97.2%,95.9%,96.7,40.6%,87.3%,90.4%,95.3%,38%,84.7%
Nc1nc(SCC#CCCl)c2[nH]cnc2n1,45.1%,53.9%,63%,57.1,43.8%,62.6%,29.5%,44%,27.8%,72.8%
CCOc1nc(-c2ccccc2)cc2c(O)c(C(=O)N/N=C/c3ccc(OC)cc3)[nH]c(=O)c12,110%,108%,91.7%,96.9,100%,88%,53.5%,104%,114%,114%
Nc1nsc(C(=O)c2ccc(O)cc2)n1,102%,106%,101%,103,93.5%,76.1%,97.9%,89%,89.3%,100%
Cc1nc2scc(-c3ccc(Cl)cc3)n2c(=O)c1CCN1CCOCC1,105%,105%,84.6%,94.6,96.7%,87.5%,94.5%,85.6%,97.5%,102%
COc1ccccc1Cn1cc2c(c1-c1ccccc1)CCc1cnoc1-2,36%,12.4%,15.6%,53.5,39.7%,29.9%,18.1%,50.1%,38.1%,58.3%
Cc1cc(OI)c(C(C)C)cc1-c1cc(C(C)C)c(OI)cc1C,105%,101%,107%,104,103%,98.6%,103%,98.7%,93.4%,103%
CN(C)CCCN(Cc1ccccc1O)C(=S)Nc1ccc(Cl)cc1,93%,106%,79.5%,94.7,101%,93.8%,91.3%,108%,98.4%,109%
CCSc1nc2c([nH]1)c(=O)n(C)c(=S)n2C,105%,109%,126%,109,105%,101%,119%,105%,96.9%,128%
Cc1nc(Nc2nc3ccccc3o2)nc(-c2cccc([N+](=O)[O-])c2)c1C(=O)Nc1ccc(F)c(Cl)c1,15.5%,6.31% (active),17.8%,11.7,3.14% (active),6.84% (active),0.624% (active),17.1%,0.0269% (active),13.2%
CC1(CO)CCCC12OCCO2 (stereo not given),101%,98.6%,97.2%,105,102%,103%,100%,100%,104%,108%
O=CNc1c(Cl)cc2c(c1Cl)Cc1cc([N+](=O)[O-])ccc1-2,29.3%,58.4%,65.6%,87.5,78.1%,40.2%,5.14% (active),48.8%,55.7%,106%
COc1cc(C2c3cc4c(cc3C(O)C(CO)C2CO)OCO4)cc(OC)c1OC (stereo not given),61.2%,5.41% (active),-4.31% (active),35.8,22.3%,25.3%,11.1%,40.8%,43.8%,44.1%
CS(=O)(=O)Nc1ccc(Nc2c3ccccc3nc3cc(Cl)ccc23)cc1,39.6%,22.4%,30.9%,44.7,19.9%,33.8%,18.6%,36.8%,19.5%,72.6%
O=C(CSc1nnc(-c2ccc(Cl)cc2)o1)c1ccccc1,99%,96.1%,98.3%,101,96%,86.9%,91.7%,92.4%,94.3%,102%
COc1cc(-c2nc3ccccc3[nH]2)ccc1OCC(=O)N=Nc1c(O)[nH]c2ccccc12,99.4%,91.5%,98.1%,98.4,32.1%,64%,68.9%,94.9%,83.4%,101%
O=c1oc2cc(OS(=O)(=O)C3CC3)ccc2c2c1CCCCCC2,72.8%,25.9%,98.7%,88.2,79.1%,68.7%,37.3%,71.3%,85.8%,93.7%
COC(=O)[C@]12CC[C@@H](C)[C@H](C)[C@@H]1C1=CC[C@@H]3[C@@]4(C)CC(=O)[C@H](O)[C@@](C)(CO)[C@@H]4C(=O)C[C@@]3(C)[C@]1(C)CC2,-15.1% (active),-25.6% (active),-0.588% (active),16.6,-43.5% (active),-22.3% (active),-80.3% (active),-57.2% (active),-77.9% (active),21.8%
CC1=CC2OC34COC3CC(OC(=O)C(F)(F)F)C4(C)C2(C)CC1 (stereo not given),97.4%,104%,86%,94.5,101%,100%,97.4%,101%,97.1%,101%
CN(C)c1ccc2c(c1)OC(N)=C(C#N)C2c1ccc2c(c1)CCCN2C (stereo not given),15.8%,10.5%,42.7%,33.3,19.5%,27.3%,21.4%,34.4%,42%,61.5%
Cc1cc(C)c2nc(C)c(C)[n+]([O-])c2c1,97.6%,96.3%,84.1%,109,90.6%,72.8%,104%,105%,95.4%,106%
O=C(/C=C/c1ccc(Cl)cc1)c1ccc(Br)cc1,90.4%,73.7%,101%,99,89.4%,97.4%,105%,92.6%,83.4%,96.5%
COc1ccc(/C=C(\c2cc(OC)c(OC)c(OC)c2)c2nnc(-c3cccs3)o2)cc1,103%,90.7%,-10.5% (active),52.3,55.7%,81.7%,64.6%,78.1%,92.8%,69.7%
Clc1ccc(-c2nc(-c3cccs3)cn3ccnc23)cc1,31.2%,41.6%,68.1%,88.6,82.5%,62.4%,53.2%,60.2%,61.4%,92.5%
CCCCC(CC#N)(CCC)CCC,99%,99%,80.6%,106,102%,99.2%,106%,118%,92.1%,99.6%
